Consider 13 compounds from PubChem BioAssay (Tox21).

SMILES strings stand for the structures. Records with an inconclusive call do not appear. Calls of active or inactive are those of the source. Unless noted, calls follow the shape of the full dose curve.

For test [1], the target named is Gonadotropin-releasing hormone receptor (Homo sapiens) (UniProt P30968). Briefly: Human gonadotropin-releasing hormone receptor (GnRHR) small molecule agonists, calcium flux assay in GnRHR-HEK293 cells (AID 1920063). Also: nearly all actives have a fitted effect of over 35% in size. An outline of the steps: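 HEK293 cells stably expressing human GnRHR were plated 18 h at 37 °C, loaded with calcium dye 1 h at 37 °C, then given compound in agonist mode; fluorescence (Ex/Em 480/540) read kinetically for 3 min at 1 s intervals.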
Sequence of Gonadotropin-releasing hormone receptor (Homo sapiens) (P30968 whole entry, looked up): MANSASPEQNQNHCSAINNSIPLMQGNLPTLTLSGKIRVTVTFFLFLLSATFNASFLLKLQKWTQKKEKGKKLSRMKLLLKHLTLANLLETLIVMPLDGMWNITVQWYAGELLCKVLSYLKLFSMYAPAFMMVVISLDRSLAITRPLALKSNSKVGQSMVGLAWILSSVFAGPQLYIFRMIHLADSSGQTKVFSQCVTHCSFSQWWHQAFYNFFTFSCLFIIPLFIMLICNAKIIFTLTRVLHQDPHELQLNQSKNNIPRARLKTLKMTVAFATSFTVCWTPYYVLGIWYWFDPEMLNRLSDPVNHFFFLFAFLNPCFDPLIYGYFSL
In general terms: Calcium flux is commonly read through the fluorescence of an indicator in the cells.

Test [2] addresses KiSS-1 receptor (Homo sapiens) (UniProt Q969F8). As to the kind of experiment: Human kisspeptin (KISS1R) small molecule agonists, calcium flux assay in KISS1R-HEK293 cells (AID 1920064; active = well fitted activation curve with a large enough effect in the repeat runs). An outline of the steps:
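HEK293 cells stably expressing human KISS1R were plated 18 h at 37 °C, loaded with calcium dye for 1 h at 37 °C, then given compound by pin tool. Fluorescence (Ex/Em 480/540) was read kinetically for 3 min.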

Test [3] is described as follows: G protein-coupled receptor (GPCR) small molecule agonists, calcium flux assay: HEK293 wild type cell line counter screen (AID 1920065). The procedure, abridged: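 Cells were plated and cultured 18 h at 37 C/5% CO2, then loaded with calcium dye for 1 h at 37 C. Compounds in DMSO were pin-transferred in agonist mode, and fluorescence (Ex/Em 480/540) was read kinetically for 3 min at 1 s intervals.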

Test [4] can be described thus: p53 small molecule agonists, cell-based qHTS assay: qHTS cell viability counter screen (AID 1963581). Also: nearly all actives have a fitted effect of over 45% in size. The procedure, abridged: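 p53RE-bla HCT-116 cells were exposed to compounds for 16 h at 37 C; after the beta-lactamase FRET read in the same wells, CellTiter-Glo was added and luminescence (intracellular ATP) read after 30 min at room temperature.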
(In general: In qHTS, concentration-response curves come from the screen itself.)

For test [5], the target named is D(2) dopamine receptor (Homo sapiens) (UniProt P14416). Briefly: Dopamine D2 receptor (DRD2) small molecule agonists, cell-based qHTS assay (AID 1963594). Also: nearly all actives have a fitted effect of over 35% in size. Also: potency is read from the fitted curve at half-maximal effect. An outline of the steps: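 cAMP accumulation in DRD2-HEK293 cells measured by HTRF after 1 h detection; compounds added 10 min before NKH477 (200nM […]) forskolin-analogue stimulation, 30 min at room temperature, with Ro20-1724 present at 0.1 mM final.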
Sequence of D(2) dopamine receptor (Homo sapiens) (P14416 whole entry, looked up): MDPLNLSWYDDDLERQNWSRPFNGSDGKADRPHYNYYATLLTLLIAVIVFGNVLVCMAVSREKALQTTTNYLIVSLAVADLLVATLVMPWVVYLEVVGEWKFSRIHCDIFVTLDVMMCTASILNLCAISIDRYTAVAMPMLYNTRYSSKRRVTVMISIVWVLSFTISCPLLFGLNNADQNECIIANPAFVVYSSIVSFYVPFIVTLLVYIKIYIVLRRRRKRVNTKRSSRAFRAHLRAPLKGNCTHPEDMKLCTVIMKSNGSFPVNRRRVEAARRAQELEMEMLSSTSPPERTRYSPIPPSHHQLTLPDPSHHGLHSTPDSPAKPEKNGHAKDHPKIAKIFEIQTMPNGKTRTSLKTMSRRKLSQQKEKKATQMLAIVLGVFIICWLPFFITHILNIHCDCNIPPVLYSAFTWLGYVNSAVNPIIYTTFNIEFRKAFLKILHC

Test [6] has the same target. Briefly: Dopamine D2 receptor (DRD2) small molecule antagonists, cell-based qHTS assay (AID 1963595; active = well fitted inhibition curve with a large enough effect in the signal ratio in the repeat runs, with a control signal flat; the % refers to the signal ratio). An outline of the steps:
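Cells were plated and grown for 24 h at 37 °C. Ro20-1724 (0.1 mM final) went in first, then compound for 10 min. NKH477 (200 nM) with quinpirole (12 nM) followed for 30 min at RT, then HTRF detection reagents for 1 h.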

The nature of test [7]: cAMP Responsive Elements (CRE) small molecule agonists, cell-based qHTS assay (AID 1963590). An outline of the steps:
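CRE-bla HEK 293T cells in DMEM with 10% dialyzed FBS, NEAA, pyruvate and 25 mM HEPES were plated 18 h at 37 C/5% CO2, then exposed to compounds in DMSO for 3 h before LiveBLAzer B/G FRET substrate addition.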

Test [8] can be described thus: cAMP Responsive Elements (CRE) small molecule antagonists, cell-based qHTS assay (AID 1963591; active = well fitted inhibition curve with a large enough effect in the signal ratio in the repeat runs, not every such curve was filed as active; the % refers to the signal ratio). An outline of the steps:
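CRE-bla HEK293T cells were plated 18 h at 37 °C/5% CO2, pinned with compound in DMSO, then stimulated with NKH477 at 0.25 uM final for 3 h. LiveBLAzer B/G FRET substrate was added and plates incubated 2 h at room temperature.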

Test [9] deals with Beta-2 adrenergic receptor (Homo sapiens) (UniProt P07550). Briefly: Adrenergic beta2 receptor (ADRB2) small molecule antagonists, cell-based qHTS assay (AID 1963592). Also: series mostly up to about 92 µM; nearly all actives have a fitted effect of over 50% in size. The procedure, abridged:
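Cells (CHO, stable ADRB2 overexpression) incubated 18-20hr at 37C; compounds added from DMSO; agonist mix (1nM isoproterenol, 100uM IBMX, 25uM Ro-20-1724) added; 0.5hr RT; d2-cAMP and anti-cAMP-cryptate added; 1hr RT; 665/615 nm read.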

Test [10] in a line: p53 small molecule agonists, cell-based qHTS assay (AID 1963582; active = well fitted activation curve with a large enough effect in the signal ratio in the repeat runs, not every such curve was filed as active; the % refers to the signal ratio). An outline of the steps: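 p53RE-bla beta-lactamase reporter cells rested 5 h at 37 C/5% CO2, then received compounds in DMSO by pin transfer and were incubated 16 h at 37 C. LiveBLAzer B/G FRET substrate was loaded for 2 h at room temperature before fluorescence reading.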
Test [11] deals with 5-hydroxytryptamine receptor 2A (Homo sapiens) (UniProt P28223). Briefly: 5-hydroxytryptamine receptor 2A (HTR2A) small molecule antagonists, cell-based qHTS assay (AID 1963586). Also: nearly all actives have a fitted effect of over 45% in size. Also: potency is read from the fitted curve at half-maximal effect. The procedure, abridged:
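Antagonist-mode intracellular calcium assay: DOI (4 nM) added after 5 min compound pre-incubation at room temperature to dye-loaded HTR2A-CHO cells. Fluorescence followed for 3 min, sampled every second.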

Test [12] has the same target. Briefly: 5-hydroxytryptamine receptor 2A (HTR2A) small molecule agonists, cell-based qHTS assay (AID 1963587). Also: nearly all actives have a fitted effect of over 30% in size. The procedure, abridged: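 Kinetic calcium-flux fluorescence (2 min, 1 sec intervals) after compound addition in agonist mode. HTR2A-CHO cells were cultured 18 h, then dye-loaded 1 h at 37 C.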
Test [13] deals with Muscarinic acetylcholine receptor M1 (Homo sapiens) (UniProt P11229). Briefly: Cholinergic receptor muscarinic 1 (CHRM1) small molecule antagonists, cell-based qHTS assay (AID 1963588). Also: nearly all actives have a fitted effect of over 40% in size. An outline of the steps: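 CHRM1-CHO calcium-flux assay, antagonist mode. Cells were seeded 18 h, dye-loaded 1 h at 37 C and given compound for 5 min at RT, then acetylcholine was added at 50nM. FDSS fluorescence was read 3 min; 15 concentrations, three runs.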
Sequence of Muscarinic acetylcholine receptor M1 (Homo sapiens) (P11229 whole entry, looked up): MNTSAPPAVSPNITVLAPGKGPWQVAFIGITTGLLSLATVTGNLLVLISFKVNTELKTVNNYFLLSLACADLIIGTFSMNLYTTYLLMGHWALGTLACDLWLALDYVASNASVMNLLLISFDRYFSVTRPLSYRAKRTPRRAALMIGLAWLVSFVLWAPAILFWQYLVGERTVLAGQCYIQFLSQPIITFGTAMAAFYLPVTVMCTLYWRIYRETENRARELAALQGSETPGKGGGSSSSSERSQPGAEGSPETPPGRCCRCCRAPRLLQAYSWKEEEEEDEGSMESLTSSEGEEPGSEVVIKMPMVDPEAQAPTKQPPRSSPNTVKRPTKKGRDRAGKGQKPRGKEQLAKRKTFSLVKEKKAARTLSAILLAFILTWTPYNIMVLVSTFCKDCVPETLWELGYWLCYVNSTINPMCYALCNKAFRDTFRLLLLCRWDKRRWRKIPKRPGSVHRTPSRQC

Test [14] shares this target. Briefly: Cholinergic receptor muscarinic 1 (CHRM1) small molecule agonists, cell-based qHTS assay (AID 1963589). Also: nearly all actives have a fitted effect of over 35% in size. An outline of the steps:
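CHO cells stably expressing human CHRM1, seeded 18 h at 37 C/5% CO2, dye-loaded 1 h at 37 C, then given compound in agonist mode; intracellular calcium fluorescence read kinetically at 1 s intervals. Fifteen concentrations, three independent runs.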

The target in test [15] is Beta-2 adrenergic receptor (Homo sapiens) (UniProt P07550). Briefly: Adrenergic beta2 receptor (ADRB2) small molecule agonists, cell-based qHTS assay (AID 1963593).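 Also: CHO cells stably overexpressing human ADRB2.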 The procedure, abridged: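 CHO cells stably over-expressing ADRB2 were plated overnight at 37C, then dosed with compounds plus a stimulation mix containing 100uM IBMX and 25uM Ro-20-1724 for 0.5hr at room temperature. cAMP was measured by HTRF competition, 1hr.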
Sequence of Beta-2 adrenergic receptor (Homo sapiens) (P07550 whole entry, looked up): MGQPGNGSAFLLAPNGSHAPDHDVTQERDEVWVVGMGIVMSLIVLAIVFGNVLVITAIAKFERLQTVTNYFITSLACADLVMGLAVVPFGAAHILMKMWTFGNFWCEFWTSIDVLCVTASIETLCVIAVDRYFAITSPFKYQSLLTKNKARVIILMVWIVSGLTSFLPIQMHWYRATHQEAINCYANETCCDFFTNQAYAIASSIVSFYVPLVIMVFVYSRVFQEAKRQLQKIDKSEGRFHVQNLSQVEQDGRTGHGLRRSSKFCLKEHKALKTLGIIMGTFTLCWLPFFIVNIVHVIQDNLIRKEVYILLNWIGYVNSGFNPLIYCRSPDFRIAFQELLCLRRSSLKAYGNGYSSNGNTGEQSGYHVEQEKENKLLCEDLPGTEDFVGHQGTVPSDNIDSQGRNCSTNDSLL

A short description of test [16]: p53 small molecule agonists, cell-based qHTS assay with rat liver microsomes: qHTS cell viability counter screen (AID 1963580). Also: nearly all actives have a fitted effect of over 45% in size. An outline of the steps: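 HCT-116 p53RE-bla, 4,000 cells/well, 5 h pre-incubation; cpd + rat liver microsomes 0.5 mg/mL + NADPH 0.5 mg/mL (final); 16 h, 37 C; CellTiter-Glo, 30 min RT; luminescence.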

Sequence of 5-hydroxytryptamine receptor 2A (Homo sapiens) (P28223 whole entry, looked up): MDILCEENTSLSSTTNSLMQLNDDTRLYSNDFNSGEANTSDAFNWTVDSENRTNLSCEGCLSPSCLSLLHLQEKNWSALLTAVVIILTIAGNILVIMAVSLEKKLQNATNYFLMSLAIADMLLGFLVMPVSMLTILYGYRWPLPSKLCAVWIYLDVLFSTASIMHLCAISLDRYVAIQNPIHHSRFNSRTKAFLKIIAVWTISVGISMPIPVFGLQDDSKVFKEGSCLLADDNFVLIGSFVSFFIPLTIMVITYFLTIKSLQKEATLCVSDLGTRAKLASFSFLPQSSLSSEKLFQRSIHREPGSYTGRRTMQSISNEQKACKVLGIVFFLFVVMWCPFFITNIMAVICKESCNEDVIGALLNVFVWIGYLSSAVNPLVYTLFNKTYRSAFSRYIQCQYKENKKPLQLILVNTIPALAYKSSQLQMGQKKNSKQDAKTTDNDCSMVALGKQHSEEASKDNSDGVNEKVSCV
Sequence of KiSS-1 receptor (Homo sapiens) (Q969F8 whole entry, looked up): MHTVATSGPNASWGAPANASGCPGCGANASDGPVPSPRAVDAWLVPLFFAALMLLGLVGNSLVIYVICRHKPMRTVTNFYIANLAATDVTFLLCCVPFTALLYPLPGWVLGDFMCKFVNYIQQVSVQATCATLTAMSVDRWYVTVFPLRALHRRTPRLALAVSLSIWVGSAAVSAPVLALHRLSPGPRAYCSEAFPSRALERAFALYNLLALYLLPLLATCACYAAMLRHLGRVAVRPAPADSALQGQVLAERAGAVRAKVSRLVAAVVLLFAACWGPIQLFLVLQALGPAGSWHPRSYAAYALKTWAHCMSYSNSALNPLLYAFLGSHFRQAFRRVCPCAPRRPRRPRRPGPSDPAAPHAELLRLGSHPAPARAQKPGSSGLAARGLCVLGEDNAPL

As to `CCCC(=O)Nc1ccc(OCC(O)CNC(C)C)c(C(C)=O)c1` (stereo not drawn), the Potency result in test [1], in test [2], in test [3], in test [4] and in [6] was “inactive” throughout. In addition, the Potency in [5] was 18.8 µM (active).

`Cc1cc(NS(=O)(=O)c2ccc(N)cc2)no1`: the Potency result in test [1], in test [2], in [3], in test [7], in [8] and in test [9] was “inactive” in each case. The Potency entry in [5] was “inactive”.

`CCCCCCCCCO`: the Potency result in test [1], in test [2], in test [3], in test [4], in test [10] and in [11] was “inactive” throughout. Besides, the Potency result in test [12], in test [13], in [14], in test [7], in test [8] and in [9] was “inactive” in each case. Further, the Potency entry in [6] is “inactive”.

Consider `O=C(O)COCCN1CCN(C(c2ccccc2)c2ccc(Cl)cc2)CC1` (stereo not drawn), for which the Potency entry in test [1], in [2], in test [3], in test [4], in test [10] and in test [11] was “inactive” each time. For the same compound, the Potency result in test [12], in test [13], in test [14], in test [7], in test [8] and in test [9] was “inactive” in each case. For the same compound, the Potency result in test [15], in [5] and in test [6] was “inactive” in each case.

With `CC(C)n1c(/C=C/[C@@H](O)C[C@@H](O)CC(=O)O)c(-c2ccc(F)cc2)c2ccccc21`, the Potency entry in test [1], in [2], in [3], in [4], in test [7] and in test [9] was “inactive” each time. The Potency entry in test [15], in test [5] and in test [6] was “inactive” in each case.

On to `Nc1ccc(O)c([N+](=O)[O-])c1`, for which the Potency result in test [1], in [2], in [3], in test [16], in [12] and in test [13] was “inactive” each time. The Potency result in [14] was “inactive”.

For `CC(C)(C)NC(=O)[C@@H]1C[C@@H]2CCCC[C@@H]2CN1C[C@@H](O)[C@H](Cc1ccccc1)NC(=O)[C@H](CC(N)=O)NC(=O)c1ccc2ccccc2n1`, the Potency entry in test [1], in test [2], in [3], in [9], in test [5] and in [6] was “inactive” in each case.

Turning to `CN(C)CCOC(c1ccccc1)c1ccccc1` (tested in a mixture with another compound), the Potency entry in test [1], in test [2], in test [3], in test [8] and in [6] was “inactive” throughout.

Turning to `CC(=O)Nc1ccc(O)cc1`, the Potency entry in test [1], in [2], in [3], in [7], in test [8] and in test [9] was “inactive” each time. Further, the Potency result in [5] and in test [6] was “inactive” in each case.

Turning to `O=C(c1ccccc1)c1ccccc1`, the Potency entry in test [1], in test [2], in test [3], in test [4], in test [10] and in test [11] was “inactive” in each case. Further, the Potency entry in test [12], in [14], in test [7], in test [8], in test [9] and in [15] was “inactive” throughout. Also, the Potency result in [5] and in test [6] was “inactive” throughout.

On to `OCC(O)CO`, for which the Potency result in test [1], in [2], in test [3], in test [11], in [12] and in test [13] was “inactive” throughout. The Potency entry in [14], in [7], in [8], in test [9], in test [15] and in test [5] was “inactive” in each case. Further, in test [6], the Potency result is “inactive”.

For `Nc1nc2ccc([N+](=O)[O-])cc2s1`, the Potency result in test [1], in [2], in test [3], in test [4], in [12] and in test [14] was “inactive” each time. Moreover, the Potency result in [9] was “inactive”. The Potency in test [11] was 3.75 µM (active).

On to `CC(C)(C)c1ccc(C(O)CCCN2CCC(C(O)(c3ccccc3)c3ccccc3)CC2)cc1` (stereo not drawn), for which the Potency result in test [1], in test [2], in test [3], in test [9], in test [15] and in test [5] was “inactive” each time. In test [6], the Potency result was “inactive”.
